# Results as given in PubChem BioAssay (EPA / NIEHS).
# Several values for one entry are separate records, joined by “and”; a condition that tells them apart may be missing. Equal entries are not always repeated. Records with an inconclusive call do not appear. Activity calls are given as the source filed them. The calls were made as follows, unless noted: active = hit-call score of the fitted dose curve at least 0.9, where 1 is the maximum; inconclusive = response in the unintended direction; inactive = score below 0.9.
# Assays:
# [1] = target: Cytochrome P450 2C19 (Homo sapiens) (UniProt P33261); assay: NVS_ADME_hCYP2C19: NovaScreen (NVS) CYP450-related Enzyme Activity (ADME) Assay for human CYP2C19 (AID 2283113);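 also: potency for inhibition seen as loss of fluorescent signal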
# In short: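 Cell-free recombinant human CYP2C19 from insect cells, fluorescent substrate; activity read by fluorescence intensity 1 h after dosing. Primary screen in duplicate at 10 uM; actives retested in concentration series. Signal loss versus acetonitrile negative control.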
# [2] = target: human CYP2D6, CYP2D6 (gene 1565) (UniProt P10635); assay: NVS_ADME_hCYP2D6: NovaScreen (NVS) CYP450-related Enzyme Activity (ADME) Assay for human CYP2D6 (AID 2283107)
# Chain of human CYP2D6, CYP2D6 (gene 1565) (P10635 whole entry, looked up): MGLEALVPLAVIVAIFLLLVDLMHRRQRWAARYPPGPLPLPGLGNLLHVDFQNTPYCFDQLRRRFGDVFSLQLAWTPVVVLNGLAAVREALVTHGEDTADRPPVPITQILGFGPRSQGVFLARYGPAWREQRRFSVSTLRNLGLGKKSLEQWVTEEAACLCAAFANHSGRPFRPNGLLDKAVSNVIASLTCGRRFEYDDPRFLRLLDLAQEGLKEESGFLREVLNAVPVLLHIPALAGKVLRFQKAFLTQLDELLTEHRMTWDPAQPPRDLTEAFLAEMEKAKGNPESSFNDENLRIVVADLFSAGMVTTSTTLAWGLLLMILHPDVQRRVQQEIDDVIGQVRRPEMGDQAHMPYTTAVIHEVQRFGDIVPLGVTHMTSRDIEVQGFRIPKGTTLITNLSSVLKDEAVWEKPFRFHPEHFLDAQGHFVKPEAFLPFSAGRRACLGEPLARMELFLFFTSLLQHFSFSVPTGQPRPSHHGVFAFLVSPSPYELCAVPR
# In short: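 Cell-free assay using recombinant human CYP2D6 expressed in insect cells, with a fluorogenic substrate read after 1 h. Primary screen in duplicate at 10 uM; actives followed up in concentration series. Loss of signal fitted relative to acetonitrile.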
# [3] = target: human CYP2C9, CYP2C9 (gene 1559) (UniProt P11712); assay: NVS_ADME_hCYP2C9: NovaScreen (NVS) CYP450-related Enzyme Activity (ADME) Assay for human CYP2C9 (AID 2283108)
# Chain of human CYP2C9, CYP2C9 (gene 1559) (P11712 whole entry, looked up): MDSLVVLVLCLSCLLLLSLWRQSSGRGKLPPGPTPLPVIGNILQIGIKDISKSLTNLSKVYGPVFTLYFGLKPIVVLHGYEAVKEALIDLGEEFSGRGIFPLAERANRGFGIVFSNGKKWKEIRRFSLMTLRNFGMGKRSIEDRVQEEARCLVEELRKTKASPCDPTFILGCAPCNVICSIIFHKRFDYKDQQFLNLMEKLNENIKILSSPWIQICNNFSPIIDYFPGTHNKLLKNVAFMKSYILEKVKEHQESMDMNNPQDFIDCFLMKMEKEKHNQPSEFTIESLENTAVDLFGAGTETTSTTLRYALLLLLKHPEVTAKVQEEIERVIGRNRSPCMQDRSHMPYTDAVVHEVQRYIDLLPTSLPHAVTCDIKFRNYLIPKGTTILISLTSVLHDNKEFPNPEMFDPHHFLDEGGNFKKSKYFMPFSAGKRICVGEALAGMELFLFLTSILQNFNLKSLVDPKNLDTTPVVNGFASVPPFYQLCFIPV
# In short: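 Fluorescence readout of CYP2C9 activity (SF9-expressed human enzyme) at 0.75 h. The primary screen used 10 uM in duplicate, with concentration-response follow-up for actives; acetonitrile was the negative control.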
# [4] = target: Cytochrome P450 3A4 (Homo sapiens) (UniProt P08684); assay: NVS_ADME_hCYP3A4: NovaScreen (NVS) CYP450-related Enzyme Activity (ADME) Assay for human CYP3A4 (AID 2283110)
# Chain of Cytochrome P450 3A4 (Homo sapiens) (P08684 whole entry, looked up): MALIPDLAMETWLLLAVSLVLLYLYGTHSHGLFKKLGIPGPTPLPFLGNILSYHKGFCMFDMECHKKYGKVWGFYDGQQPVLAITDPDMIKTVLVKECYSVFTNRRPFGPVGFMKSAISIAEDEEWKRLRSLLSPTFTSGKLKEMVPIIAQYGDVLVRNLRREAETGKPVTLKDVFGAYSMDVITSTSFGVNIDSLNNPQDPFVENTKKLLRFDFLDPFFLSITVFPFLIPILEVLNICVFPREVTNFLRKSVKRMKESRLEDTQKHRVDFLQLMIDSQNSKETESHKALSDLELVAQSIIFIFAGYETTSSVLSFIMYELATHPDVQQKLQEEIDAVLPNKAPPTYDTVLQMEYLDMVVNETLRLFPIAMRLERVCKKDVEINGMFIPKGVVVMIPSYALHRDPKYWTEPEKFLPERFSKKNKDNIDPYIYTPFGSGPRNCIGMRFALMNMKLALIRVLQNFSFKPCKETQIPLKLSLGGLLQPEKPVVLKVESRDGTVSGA
# In short: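 Compounds screened in duplicate at 10 uM, with follow-up concentration-response for actives, against insect-cell-expressed recombinant enzyme. Activity read by fluorescence 0.33 h after dosing; loss of signal versus acetonitrile control indicates inhibition.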
# [5] = target: rat CYP2A2, Cyp2a2 (gene 24895) (UniProt P15149); assay: NVS_ADME_rCYP2A2: NovaScreen (NVS) CYP450-related Enzyme Activity (ADME) Assay for rat CYP2A2 (AID 2283116)
# Chain of rat CYP2A2, Cyp2a2 (gene 24895) (P15149 whole entry, looked up): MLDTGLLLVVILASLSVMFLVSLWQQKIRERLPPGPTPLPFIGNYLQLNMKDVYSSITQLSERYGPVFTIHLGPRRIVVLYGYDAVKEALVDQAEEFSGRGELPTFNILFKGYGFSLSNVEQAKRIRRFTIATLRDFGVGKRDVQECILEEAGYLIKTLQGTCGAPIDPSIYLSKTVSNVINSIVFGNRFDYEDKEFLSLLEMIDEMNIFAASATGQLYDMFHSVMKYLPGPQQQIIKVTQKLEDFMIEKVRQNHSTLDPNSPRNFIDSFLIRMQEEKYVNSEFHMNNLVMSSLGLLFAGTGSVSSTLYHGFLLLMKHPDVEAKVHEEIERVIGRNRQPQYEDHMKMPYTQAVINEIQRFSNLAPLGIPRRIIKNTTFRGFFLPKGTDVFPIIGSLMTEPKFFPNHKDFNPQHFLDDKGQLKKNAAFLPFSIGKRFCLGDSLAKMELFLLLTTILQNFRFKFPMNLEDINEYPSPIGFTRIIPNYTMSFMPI
# Experimental: (§1) NVS_ADME_rCYP2A2 is a biochemical, single-readout assay that uses extracted gene-proteins in a cell-free assay. Measurements were taken 0.2 hour after chemical dosing in a 96-well plate.NVS_ADME_rCYP2A2 is one of one assay component(s) measured or calculated from the NVS_ADME_rCYP2A2 assay. It is designed to make measurements of enzyme activity, a form of enzyme reporter, as detected with fluorescence intensity signals by Fluorescence technology.Data from the assay component NVS_ADME_rCYP2A2 was analyzed into 1 assay endpoint. This assay endpoint, NVS_ADME_rCYP2A2, was analyzed in the positive analysis fitting direction relative to Acetonitrile as the negative control and baseline of activity. Using a type of enzyme reporter, loss-of-signal activity can be used to understand changes in the enzymatic activity as they relate to the gene Cyp2a2. Furthermore, this assay endpoint can be referred to as a primary readout, because this assay has produced multiple assay endpoints where this one serves a enzymatic activity function. To generalize the intended target to other relatable targets, this assay endpoint is annotated to the cyp intended target family, where the subfamily is xenobiotic metabolism. […]
# [6] = target: rat CYP2C11, Cyp2c11 (gene 29277) (UniProt P08683); assay: NVS_ADME_rCYP2C11: NovaScreen (NVS) CYP450-related Enzyme Activity (ADME) Assay for rat CYP2C11 (AID 2283118)
# Chain of rat CYP2C11, Cyp2c11 (gene 29277) (P08683 whole entry, looked up): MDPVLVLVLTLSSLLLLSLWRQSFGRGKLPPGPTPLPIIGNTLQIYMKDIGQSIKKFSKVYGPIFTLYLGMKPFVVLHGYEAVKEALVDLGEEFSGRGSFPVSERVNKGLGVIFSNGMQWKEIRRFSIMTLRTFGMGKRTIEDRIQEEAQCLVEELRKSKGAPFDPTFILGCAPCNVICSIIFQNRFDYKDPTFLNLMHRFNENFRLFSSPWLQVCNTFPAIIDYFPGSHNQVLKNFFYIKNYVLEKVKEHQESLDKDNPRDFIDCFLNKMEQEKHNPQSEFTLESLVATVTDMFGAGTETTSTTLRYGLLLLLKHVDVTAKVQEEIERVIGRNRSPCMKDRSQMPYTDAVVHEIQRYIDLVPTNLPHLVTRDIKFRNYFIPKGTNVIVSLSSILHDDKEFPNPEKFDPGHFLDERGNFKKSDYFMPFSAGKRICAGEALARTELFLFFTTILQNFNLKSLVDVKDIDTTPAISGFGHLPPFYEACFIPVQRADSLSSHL
# In short: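 Screened first at 10 uM in duplicate, hits followed by concentration-response. Recombinant rat enzyme activity monitored by fluorescence 0.33 h post-dosing, normalised to acetonitrile negative control.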
# rat CYP2C6, gene 293989 = assay: NVS_ADME_rCYP2C6: NovaScreen (NVS) CYP450-related Enzyme Activity (ADME) Assay for rat CYP2C6 (AID 2283120)
# In short: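 Compounds first tested in duplicate at 10 uM, hits (e.g. 30% inhibition) re-run in singleton dose series to a 20 uM top concentration. Enzyme activity of recombinant rat CYP2C6 measured via fluorescent substrate turnover after 1 h; acetonitrile baseline.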
# rat CYP3A1, gene 25642 = assay: NVS_ADME_rCYP3A1: NovaScreen (NVS) CYP450-related Enzyme Activity (ADME) Assay for rat CYP3A1 (AID 2283126)
# In short: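 Compounds went first at 10 uM duplicate, then to series with 20 uM maximum. Fluorescence from substrate turnover by the recombinant enzyme was measured 0.5 h post-dosing, inhibition scored against acetonitrile vehicle.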
# [7] = target: rat CYP2A1, Cyp2a1 (gene 24894) (UniProt P11711); assay: NVS_ADME_rCYP2A1: NovaScreen (NVS) CYP450-related Enzyme Activity (ADME) Assay for rat CYP2A1 (AID 2283114; active = hit-call score of the fitted dose curve at least 0.9, where 1 is the maximum; inactive = score below 0.9)
# Chain of rat CYP2A1, Cyp2a1 (gene 24894) (P11711 whole entry, looked up): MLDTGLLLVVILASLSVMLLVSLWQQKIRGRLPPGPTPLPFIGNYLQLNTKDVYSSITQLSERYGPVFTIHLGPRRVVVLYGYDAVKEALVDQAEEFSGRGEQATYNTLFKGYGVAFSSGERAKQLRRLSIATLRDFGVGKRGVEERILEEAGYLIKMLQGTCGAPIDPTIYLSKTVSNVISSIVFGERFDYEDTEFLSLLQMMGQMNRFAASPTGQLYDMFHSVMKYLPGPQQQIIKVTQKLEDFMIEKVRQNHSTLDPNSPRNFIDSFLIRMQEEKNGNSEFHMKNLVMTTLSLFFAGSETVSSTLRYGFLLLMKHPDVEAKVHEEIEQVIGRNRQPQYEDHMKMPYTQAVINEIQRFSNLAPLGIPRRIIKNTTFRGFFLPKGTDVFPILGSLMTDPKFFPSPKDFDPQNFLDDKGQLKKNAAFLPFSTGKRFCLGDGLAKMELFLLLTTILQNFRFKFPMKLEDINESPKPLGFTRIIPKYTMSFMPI
# In short: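 Cell-free fluorescence enzyme-activity read on recombinant rat CYP2A1, taken 0.75 h post-dosing. Compounds were screened in duplicate at 10 uM, then hits tested in concentration series (max 20 uM); inhibition scored relative to acetonitrile baseline.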
# [8] = target: rat CYP2C13, Cyp2c13 (gene 171521) (UniProt P20814); assay: NVS_ADME_rCYP2C13: NovaScreen (NVS) CYP450-related Enzyme Activity (ADME) Assay for rat CYP2C13 (AID 2283121)
# Chain of rat CYP2C13, Cyp2c13 (gene 171521) (P20814 whole entry, looked up): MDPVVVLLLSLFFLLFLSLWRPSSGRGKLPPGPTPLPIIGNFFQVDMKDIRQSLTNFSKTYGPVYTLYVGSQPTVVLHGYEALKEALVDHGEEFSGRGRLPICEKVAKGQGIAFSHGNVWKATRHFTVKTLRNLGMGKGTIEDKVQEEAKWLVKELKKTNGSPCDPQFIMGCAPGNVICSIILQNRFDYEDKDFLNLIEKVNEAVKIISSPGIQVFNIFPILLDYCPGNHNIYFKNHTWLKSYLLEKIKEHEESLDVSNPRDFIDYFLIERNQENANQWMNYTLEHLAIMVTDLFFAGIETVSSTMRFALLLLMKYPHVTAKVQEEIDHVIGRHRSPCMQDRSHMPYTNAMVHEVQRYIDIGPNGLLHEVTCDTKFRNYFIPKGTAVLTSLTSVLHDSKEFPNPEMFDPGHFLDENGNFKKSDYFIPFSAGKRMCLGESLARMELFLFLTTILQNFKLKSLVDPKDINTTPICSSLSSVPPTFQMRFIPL
# Experimental: as §1, with “NVS_ADME_rCYP2C13” for “NVS_ADME_rCYP2A2”, “0.75” for “0.2”, “plate.NVS_ADME_rCYP2C13” for “plate.NVS_ADME_rCYP2A2”, “NVS_ADME_rCYP2C13,” for “NVS_ADME_rCYP2A2,”, “Cyp2c13.” for “Cyp2a2.”
compound,measurement,setting,value
C=CC(=O)OCC(CO)(COC(=O)C=C)COC(=O)C=C,AC50,[1],1.76 µM (active)
O=[N+]([O-])c1cc(N(CCO)CCO)ccc1NCCO,AC50,[2],3.87 µM (active)
same,AC50,[3],2.42 µM (active)
CC(C)Cc1ccc(C(C)C(=O)O)cc1 (stereo not given),outcome,[2],inactive
CC/C(=C(\c1ccccc1)c1ccc(OCCN(C)C)cc1)c1ccccc1,outcome,[4],inactive
O=C(c1ccc(OCCN2CCCCC2)cc1)c1c(-c2ccc(O)cc2)sc2cc(O)ccc12,outcome,[4],inactive
C#C[C@]1(O)CC[C@H]2[C@@H]3CCc4cc(O)ccc4[C@H]3CC[C@@]21C,AC50,[3],6.68 µM (active) and 7.82 µM (active) and 6.49 µM (active)
same,AC50,[1],1.02 µM (active) and 2.09 µM (active) and 1.18 µM (active)
same,AC50,[5],785 nM (active) and 1.44 µM (active) and 680 nM (active)
same,AC50,[6],2.5 µM (active) and 2.81 µM (active) and 1.76 µM (active)
same,AC50,"rat CYP2C6, gene 293989",1.43 µM (active) and 2.55 µM (active) and 1.67 µM (active)
same,AC50,"rat CYP3A1, gene 25642",2.51 µM (active) and 3.73 µM (active) and 1.4 µM (active)
CC(=O)OC(C)(C)C1CC=C(C)CC1 (stereo not given),AC50,[1],3.56 µM (active)
C[C@]12CC[C@@H]3c4ccc(O)cc4CC[C@H]3[C@@H]1CC[C@@H]2O,AC50,[1],813 nM (active) and 2.14 µM (active)
same,outcome,[7],inactive
same,AC50,[5],6.22 µM (active)
same,AC50,[8],492 nM (active) and 892 nM (active) and 748 nM (active)
same,outcome,"rat CYP3A1, gene 25642",inactive
O=S1(=O)CC(Cl)(Cl)C(Cl)(Cl)C1,AC50,[2],4.55 µM (active)
same,AC50,[4],0.431 µM (active)
